Fewer than 10 of roughly 1,400 compounds were called active.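 How the source made its calls: active means fluorescence-lowering compounds whose fitted half-maximal concentration is at or below ten times the highest valid dose tested; inconclusive means flat curve at 30 to 70% inhibition, or poor fit; inactive means the rest.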 Not all results are given here.
Target: Histone deacetylase 3 (Homo sapiens) (UniProt O15379)
Test: inhibition of human HDAC3 enzymatic activity – biochemical, fluorescence, cherry-picked samples, counter-screen for JMJD2C/GASC1 demethylase inhibitor project, dose response (AID 485318);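 further: enzyme preincubated with compound before substrate and trypsin were added; 0% = neutral control wells and -100% = SAHA positive control wells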
Conditions: recombinant HDAC3, fluorogenic peptide/trypsin coupled; series mostly up to 12 µM; activity change, negative = inhibition: at the top concentration

Histone deacetylase 3 (Homo sapiens), sequence (O15379 whole entry, looked up): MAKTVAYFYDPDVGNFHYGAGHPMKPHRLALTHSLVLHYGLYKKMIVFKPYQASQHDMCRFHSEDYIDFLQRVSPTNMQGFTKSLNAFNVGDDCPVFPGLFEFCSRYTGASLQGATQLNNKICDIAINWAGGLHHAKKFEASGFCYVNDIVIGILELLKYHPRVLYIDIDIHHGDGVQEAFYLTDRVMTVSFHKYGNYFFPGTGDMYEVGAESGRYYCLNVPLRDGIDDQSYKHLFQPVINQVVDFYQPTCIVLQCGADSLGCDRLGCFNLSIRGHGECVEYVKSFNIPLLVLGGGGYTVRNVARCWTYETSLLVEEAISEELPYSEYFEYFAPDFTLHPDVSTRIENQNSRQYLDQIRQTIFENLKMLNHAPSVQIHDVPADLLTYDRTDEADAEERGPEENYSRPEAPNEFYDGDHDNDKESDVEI

| SMILES | activity change, negative = inhibition |
| --- | --- |
| C[C@H]1CN(CCc2ccccc2)C(=O)[C@@H]1CC(=O)NCc1ccccc1 | -0.42% (inactive) |
| COc1ccc(NC(=S)NNC(=O)c2ccc(S(=O)(=O)N3CCOCC3)cc2)cc1 | 0.24% (inactive) |
| CN(c1ccc(OCC(=O)N2CCCCC2)cc1)S(=O)(=O)c1cccs1 | -0.149% (inactive) |
| Nc1c(Cl)ncnc1NCc1cccnc1 | 0.296% (inactive) |
| CCC(C)C(NC(=O)OC(C)(C)C)C(=O)NC(C(=O)N1CCCC1C(N)=O)C(C)CC (configuration not stated) | 0.796% (inactive) |
| COc1cc(OC)cc(C(=O)Nc2ccc(-n3cnnn3)c(C)c2)c1 | -0.279% (inactive) |
| N#CCCn1c(SCC(=O)N2CCN(S(=O)(=O)c3ccccc3)CC2)nc2ccccc21 | 0.508% (inactive) |
| CCOC(=O)Nc1cc(C)c(Cl)cc1OC | 1.18% (inactive) |
| Cc1onc(-c2ccccc2)c1C(=O)Nc1c(C)n(C)n(-c2ccccc2)c1=O | 0.51% (inactive) |
| CS(=O)(=O)N(CC(=O)Nc1ccccc1C(=O)NCCc1ccccc1)c1ccc2c(c1)OCCO2 | 0.133% (inactive) |
| CCOC(=O)c1[nH]c(C)c(/C(O)=C2\C(=O)C(=O)N(CCCN(CC)CC)C2c2cccnc2)c1C (configuration not stated) | 0.131% (inactive) |
| COc1ccc(CCNC(=O)N2c3ccccc3Sc3ccccc32)cc1 | 1.25% (inactive) |
| CCC(=O)Nc1ccc(NC(=O)CSc2nnnn2C(C)C)cc1 | 0.553% (inactive) |
| C[C@@H]1CCCCCCCCC(=O)OCCN(C(=O)OC(C)(C)C)[C@H](C)CCCCCCCCC(=O)OCCN(C(=O)OC(C)(C)C)[C@H](C)CCCCCCCCC(=O)OCCN1C(=O)OC(C)(C)C | 0.233% (inactive) |
| Cc1ccc(S(=O)(=O)Nc2ccc3c(c2)CC(=O)N([C@H](C)CO)C[C@@H](C)[C@H](CN(C)S(=O)(=O)c2ccccc2)O3)cc1 | 1.04% (inactive) |
| CCOc1ccc(CN(C)CC(=O)Nc2cc(C)c(C)cc2[N+](=O)[O-])cc1 | -0.108% (inactive) |
| COc1ccccc1OCCOCCn1cnc2ccccc2c1=O | -0.761% (inactive) |
| O=[N+]([O-])c1cc(/C=N/Nc2nc3ccccc3[nH]2)c(O)cc1O | 0.0861% (inactive) |
| CC(=O)C[C@@H](O)CC(=O)[C@H]1OC(=O)[C@H](C)CCCCc2ccccc21 | -0.548% (inactive) |
| CC[C@]12c3[nH]c4ccccc4c3CCN1C(=O)C(CC(=O)NCCCOC)C[C@@H]2C(=O)N1CCN(C(=O)c2ccco2)CC1 (some centres not stated) | 0.706% (inactive) |
| CCOCCc1nnc(NC(=O)c2ccc(OC)c(OC)c2)s1 | -1.23% (inactive) |

| SMILES | activity change, negative = inhibition |
| --- | --- |
| O=C1CCCc2c1nc(-c1ccccc1)n2O | 0.0393% (inactive) |
| COC(=O)[C@]1(Cc2ccccc2)N[C@H](CN(C)S(=O)(=O)c2ccc(F)cc2)[C@@H]2C(=O)N(Cc3ccccc3)C(=O)[C@@H]21 | 0.164% (inactive) |
| COc1ccc(C2CC(c3cccs3)=NN2S(=O)(=O)c2ccc(C)cc2)cc1 (configuration not stated) | 0.501% (inactive) |
| COc1ccc(/C=C/C(=O)NC(=S)NNC(=O)Cc2cccs2)cc1OC | -0.579% (inactive) |
| Cc1ccc(N2CC(C(=O)Nc3ccc(N(C)C)cc3)CC2=O)cc1C (configuration not stated) | 0.359% (inactive) |
| COc1ccc(NN=Nc2nc3c([nH]2)c(=O)n(C)c(=O)n3C)cc1 | 0.508% (inactive) |
| O=C(Cc1sc(-c2ccccc2)nc1-c1ccccc1)Nc1ccccc1 | -0.152% (inactive) |
| CCc1ccc(NC(=O)CSc2nnc(CNC(=O)c3c(F)cccc3Cl)o2)cc1 | 0.0315% (inactive) |
| O=C1CC2(CCN(C(=O)c3ccccc3Cl)CC2)Oc2ccccc21 | 0.607% (inactive) |
| C[C@H]1CN([C@@H](C)CO)C(=O)Cc2cc(NS(=O)(=O)c3cccs3)ccc2O[C@H]1CN(C)S(=O)(=O)c1cn(C)cn1 | -0.706% (inactive) |
| CC(=O)Nc1ccc2c(c1)C(C)(C)C(C)N2C (configuration not stated) | -1.19% (inactive) |
| O=C(O)c1ccnc(C(=O)O)c1 | -0.152% (inactive) |
| COc1ccc(NC(=O)Nc2cccc3c2O[C@H](CN(C)C(=O)NC(C)C)[C@@H](C)CN([C@H](C)CO)C3=O)cc1 | -0.142% (inactive) |
| COc1ccc(NC(=S)NCCCn2ccnc2)cc1 | -0.13% (inactive) |
| CCOc1ccc(N=Cc2c(O)n(-c3cccc(C)n3)c(=O)c3ccccc23)cc1 | 0.766% (inactive) |
| Cc1cccc(C)c1N1C(=O)c2cccc([N+](=O)[O-])c2C1=O | -0.27% (inactive) |
| CCOC(=O)C1CCN(S(=O)(=O)c2cccc(-c3cn4cc(Cl)ccc4n3)c2)CC1 | 0.424% (inactive) |
| CC(=O)c1c(C(C)=O)c(C)n(NC(=O)c2ccncc2)c1C | 0.563% (inactive) |
| CN1CCN(c2nc3ccccn3c(=O)c2/C=C(\C#N)S(=O)(=O)c2ccc(Cl)cc2)CC1 | 1.17% (inactive) |
| O=C1CC(N2CCC(O)(c3ccc(Cl)cc3)CC2)C(=O)N1Cc1ccc(N2CCCC2=O)cc1 (configuration not stated) | 0.431% (inactive) |
| CS(=O)(=O)c1ccccc1-c1nnc(NC(=O)c2ccc3ncsc3c2)o1 | -1.47% (inactive) |

| SMILES | activity change, negative = inhibition |
| --- | --- |
| CN(C(=O)c1ccc(NC(=O)Cc2ccc(NC(=O)C3CCN(C(=O)C4CCC4)CC3)cc2)cc1)C1CC1 | 0.986% (inactive) |
| CCS(=O)(=O)N1CCN(c2ccc([N+](=O)[O-])c(N3CCOCC3)c2)CC1 | -0.0167% (inactive) |
| O=C(CCN1C(=O)/C(=C/c2ccc(F)cc2)SC1=S)N[C@@H](CO)Cc1ccccc1 | -0.0269% (inactive) |
| c1ccc(-c2ccccc2OCCN2CCCC2)cc1 | -0.955% (inactive) |
| CSc1nc(N)nc2c1ncn2CC(=O)N[C@H](CO)Cc1c[nH]c2ccccc12 | -0.258% (inactive) |
| CCc1nn2c(N3CCOCC3)cc(C)nc2c1-c1ccc(F)cc1 | 0.143% (inactive) |
| CSc1nc(N)nc2c1ncn2CC(=O)NCCNc1ccc([N+](=O)[O-])cn1 | -0.105% (inactive) |
| CC1=C(C(=O)OC(C)C)C(c2ccccc2)NC(=S)N1C (configuration not stated) | -0.136% (inactive) |
| COc1ccccc1N1CCN(c2nc3c(C)cccn3c(=O)c2C=O)CC1 | 0.107% (inactive) |
| O=c1c2ccccc2nc2c3ccccc3c(NCc3ccco3)nn12 | 0.625% (inactive) |
| O=C(NCC(c1ccco1)N1CCN(c2ccc(F)cc2)CC1)OCc1ccccc1 (configuration not stated) | 0.174% (inactive) |
| CC(C)(C)NC(=O)CSc1nc2cccnc2n1C1CCCCC1 | 0.349% (inactive) |
| C/C(=N\Nc1nc(C(=O)O)cs1)c1ccccc1 | -0.586% (inactive) |
| CN1CCN(Cc2c(C#N)c3ccccc3n2C)CC1 | -0.48% (inactive) |
| CN(C)CCCNC1=CC(=O)OC12CCCCC2 | -0.144% (inactive) |
| Nn1cc(-c2ccccc2)nc1SCC(=O)N1CCN(S(=O)(=O)c2ccc3ccccc3c2)CC1 | -0.203% (inactive) |
| CCN(CC)C(=O)C1c2ccccc2Oc2ccccc21 | -0.357% (inactive) |
| CCCn1nnnc1SCC(=O)NCc1ccc2c(c1)OCO2 | 0.24% (inactive) |
| Cc1noc(C)c1COc1ccc(C(=O)OC(C)C(=O)Nc2ccc(N3CCOCC3)cc2)cc1 (configuration not stated) | 0.0949% (inactive) |
| CCNC(=O)c1ccc2c(c1)S(=O)(=O)c1ccccc1C2=O | 0.35% (inactive) |

Source: PubChem BioAssay AID485318 (Broad Institute, 2010)
